{"source": "PubChem BioAssay AID1446", "about": "(The Scripps Research Institute Molecular Screening Center, 2008)", "note": "Out of some 220,000 compounds screened, about 2,400 (1.1%) were called active.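 How the source made its calls: active means inhibition above the campaign mean plus 3 SD over all tested compounds (cut at about 24% in these data); inactive means the rest.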 Only a selection was taken, and actives are over-represented in it overall.", "data": [{"test": "viability loss in Ba/F3 EpoR-JAK2V617F cells – cell-based, luminescence, JAK2V617F inhibitor project, primary screen (AID 1446);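 further: cytokine-independent growth of Ba/F3 cells driven by EpoR plus mutant JAK2; 0% = DMSO-treated cells and 100% = JAK inhibitor I control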", "conditions": "ATP luminescence, at 5.6 µM, active compounds read high", "values": [{"smiles": "CCOc1cccc(=NC2CCCCC2)c2c(C)[nH]c(C)c12", "inhibition": "34% (active)"}, {"smiles": "CSc1nc2ccc(C)cc2c(=O)n1-c1cccnc1", "inhibition": "3.49% (inactive)"}, {"smiles": "CC1=C2C(=O)C3C(CC=C4CC(OC5OC(O)C(O)C(O)C5CO)CCC43C)C2CCC12OC1CC(C)CNC1C2C", "note": "(stereo not given)", "inhibition": "0.84% (inactive)"}, {"smiles": "CCOP(=O)(OCC)C(NC(=O)c1ccc(OC)cc1)C(Cl)(Cl)Cl", "note": "(stereo not given)", "inhibition": "1.2% (inactive)"}, {"smiles": "CC1=CC(=Cc2sc3ccccc3[n+]2C)C=C(C)O1", "inhibition": "101% (active)"}, {"smiles": "O=c1[nH]c(=O)n(CCc2ccc(F)cc2)c(O)c1/C=N/N1CCCCC1", "inhibition": "-0.8% (inactive)"}, {"smiles": "Cc1ccc(CN2CCCC(C(=O)c3ccc4c(c3)OCO4)C2)cc1C", "note": "(stereo not given)", "inhibition": "-3.5% (inactive)"}, {"smiles": "CC1=C(C(=O)Nc2ccccc2)S(=O)(=O)CCO1", "inhibition": "-1.56% (inactive)"}, {"smiles": "COc1cc(OC)cc(C2(C#N)CCN(C)CC2)c1", "inhibition": "-0.42% (inactive)"}, {"smiles": "CCOc1ccc(-c2cc(C)[n+](CCN(CC)CC)c(-c3ccc(OCC)cc3)c2)cc1", "inhibition": "98.2% (active)"}, {"smiles": "Cc1cccc(NC(=O)OC2CN3CCC2CC3)c1", "note": "(stereo not given)", "inhibition": "2.6% (inactive)"}, {"smiles": "Cn1c(O)c(C(=Nc2ccc(F)cc2)c2ccccc2)c(=O)n(C)c1=O", "inhibition": "-3.28% (inactive)"}, {"smiles": "O=C1NC(=O)N(CCc2ccc(F)cc2)C(=O)/C1=C/C=C/c1ccccc1", "inhibition": "1.28% (inactive)"}, {"smiles": "CCCCCCCCCCCCn1ccc(=N)cc1", "inhibition": "98.4% (active)"}, {"smiles": "O=c1[nH]c(=O)n(CCc2ccccc2)c(O)c1/C=N/N1CCOCC1", "inhibition": "-2.98% (inactive)"}, {"smiles": "CN1CCN(/N=C/c2c[nH]c3ccccc23)CC1", "inhibition": "-2.46% (inactive)"}, {"smiles": "CCCCC(=O)N/N=C/c1c(O)n(CCC2=CCCCC2)c(=O)[nH]c1=O", "inhibition": "-0.19% (inactive)"}, {"smiles": "CNC(=O)O/N=C(\\N)Cc1csc2ccc(Cl)cc12", "inhibition": "1.27% (inactive)"}, {"smiles": "O=c1[nH]c(=O)n(-c2ccc(F)cc2)c(O)c1C=NCCN1CCCCC1", "inhibition": "0.16% (inactive)"}, {"smiles": "CC1(C)Cc2c(C#N)c(N3CCNCC3)nc(-c3ccco3)c2CS1", "inhibition": "1.65% (inactive)"}, {"smiles": "O=C(O)COc1ccccc1/C=C1\\C(=O)NC(=O)N(CCC2=CCCCC2)C1=O", "inhibition": "-1.88% (inactive)"}, {"smiles": "O=c1[nH]c(CN2CC=C(c3ccccc3)CC2)nc2scc(-c3cccs3)c12", "inhibition": "-4.83% (inactive)"}, {"smiles": "CCOP(=O)(OCC)C(NC(=O)NC)C(N)=O", "note": "(stereo not given)", "inhibition": "3.57% (inactive)"}, {"smiles": "CN(C)CC1Oc2ccccc2OC1(O)c1ccccc1", "note": "(stereo not given)", "inhibition": "91.1% (active)"}, {"smiles": "COc1ccc(-n2c(-c3ccccc3)nc3ccccc3c2=O)cc1", "inhibition": "0.29% (inactive)"}]}]}
